Records with an inconclusive call do not appear. The source made the active and inactive calls. The limit is not given here; nearly all actives have IC50 up to about 30 µM.

This assay is described as follows: SU-DIPG-XXV glioma cell viability, MIPE5.0 library, qHTS (AID 1347068;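 as to IC50: cells exposed to compound for 48 hours before viability readout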). (Quantitative high-throughput screening tests each substance at several concentrations.)
As for `O=C(Nc1nccs1)C(c1cc(F)ccc1O)N1Cc2ccccc2C1=O` (configuration not stated), the compound was classed as inactive.

As to `COCCNCc1ccc(-c2cc3nccc(Oc4ccc(NC(=S)NC(=O)Cc5ccc(F)cc5)cc4F)c3s2)nc1`, the IC50 is 9.34 µM (active).

For the compound `CC(C)[C@](O)(c1ccc2cc(OC(F)F)c(OC(F)F)cc2c1)c1cn[nH]n1`, the outcome was inactive.

On to `FC(F)(F)c1ccc(CNc2ccc(Cc3c[nH]c4ncccc34)cn2)cc1`, for which the compound was classed as inactive.

As for `CCn1c(=O)c(-c2ccc(Cl)cc2Cl)cc2cnc(Nc3ccc(N4CCNCC4)c(F)c3)nc21`, the result was inactive.

Regarding `CN[C@@H](C)C(=O)N[C@H](C(=O)N1CCC[C@H]1c1nc(C(=O)c2ccc(F)cc2)cs1)C1CCCCC1`, the call was inactive.

For `CC(=O)N1CCN(c2ccc(NC(=O)Cc3cnc(-c4ccnc(F)c4)c(C)c3)nc2)CC1`, the compound was classed as inactive.

In the case of `CCC(CC)CC1(C(=O)Nc2ccccc2SC(=O)C(C)C)CCCCC1`, the call was inactive.

On to `CCCNC(=O)c1cn2ncnc(Nc3cc(C(=O)NC4CC4)ccc3C)c2c1C`, for which the compound was classed as inactive.

`COc1ccc(C(=O)N2CCN(C(=O)/C=C/c3ccc(Br)cc3)CC2)cc1`: the compound was classed as inactive.

Turning to `COC(=O)c1ccc([C@H]2c3[nH]c4ccccc4c3C[C@H](C(=O)OC)N2C(=O)CCl)cc1`, the 50% inhibitory concentration (IC50) was 14.8 µM (active).

`N=C(N)c1ccc2nc(-c3cc(CC(=O)N[C@@H](CC(=O)O)C(=O)O)cc(-c4cc(S(N)(=O)=O)ccc4O)c3O)[nH]c2c1`: the call was inactive.

Consider `CCCCCCCCCCCCCCCCOCCCOP(=O)(O)COC(CO)Cn1ccc(N)nc1=O` (configuration not stated), for which the compound was called inactive.

In the case of `CC(C)C[C@@H]1NC(=O)[C@@H](C(C)C)NC(=O)[C@@H]2CCCN2C(=O)[C@@H](CC(=O)O)NC(=O)[C@@H](Cc2c[nH]c3ccccc23)NC1=O`, the result was inactive.

As to `Cc1cc(Nc2cc(N)ncn2)c(=O)n2c1C(=O)NC21CCCCC1`, the outcome was inactive.

For the compound `O=C(NCC(=O)N1CC[C@H](NC2CCC(O)(c3ccc(-c4ncccn4)cn3)CC2)C1)c1cccc(C(F)(F)F)c1` (some centres not stated), the call was inactive.

On to `CC(C)(CO)n1cc(C(=O)c2cncc(NC(=O)Cc3ccc(Cl)cn3)c2)c2cnc(N)nc21`, for which the outcome was inactive.

Take `O=C(Nc1cccc(Cl)c1)Nc1ncc(CCNc2ncnc3ccsc23)s1`: the IC50 is 11.8 µM (active).

Consider `O=C1OC2(CCC(C(=O)Nc3ccn(-c4ccccc4F)n3)CC2)c2cnccc21` (configuration not stated), for which the compound was classed as inactive.

As for `Cc1ccc(-c2nn(C(C)(C)CNC(=O)c3ccncc3)c3ncnc(N)c23)cc1`, the IC50 is 14.8 µM (active).

Turning to `COc1cc2c(cc1OC)CN(CCc1ccc(-n3nnc(-c4cc(OC)c(OC)cc4NC(=O)c4cc(=O)c5ccccc5o4)n3)cc1)CC2`, the compound was called inactive.

On to `Cn1cc(-c2c[nH]c3ncnc(N4CCOCC4)c23)cn1`, for which the result was inactive.

Take `CC(C)(C)Sc1c(CC(C)(C)C(=O)O)n(Cc2ccc(Cl)cc2)c2ccc(OCc3ccc4ccccc4n3)cc12`: the result was inactive.

In the case of `CN1CCN(C2CCC(n3cc(-c4ccc(Oc5ccccc5)cc4)c4c(N)ncnc43)CC2)CC1` (configuration not stated), the IC50 was 8.33 µM (active).

On to `CCN(CC)CCCC[C@H](NC(=O)[C@H](CC(C)C)NC(=O)[C@H](C)NC(=O)[C@H](Cc1ccccc1)NC(=O)c1ccc(C(C)(C)C)cc1)C(=O)N[C@@H](CO)C(=O)OC`, for which the compound was called inactive.

On to `C[C@@H](OC[C@@]1(c2ccccc2)CC[C@]2(CCC(=O)N2)CN1)c1cc(C(F)(F)F)cc(C(F)(F)F)c1`, for which the IC50 was 20.9 µM (active).

Take `N[C@@H](CCC(=O)O)C(=O)N[C@@H](Cc1c[nH]c2ccccc12)C(=O)O`: the outcome was inactive.

Consider `Cc1cc(C)c(S(=O)(=O)N(CCc2cccc(Br)c2)Cc2ccc(-c3cccc(S(C)(=O)=O)c3)cc2)c(C)c1`, for which the outcome was inactive.

Consider `O=C(Cc1ccccc1)Nc1nnc(CCSCCc2nnc(NC(=O)Cc3ccccc3)s2)s1`, for which the compound was classed as inactive.

With `C=CC(=O)N1CCC[C@H](n2c(=O)n(-c3ccc(Oc4ccccc4)cc3)c3c(N)ncnc32)C1`, the result was inactive.

As to `CNCCCOc1cc(F)c(-c2c(Cl)nc3ncnn3c2N[C@@H](C)C(F)(F)F)c(F)c1`, the IC50 was 0.235 µM (active).

In the case of `CCc1ccc2nc(Nc3cc(Cc4ccccc4)nc(NC4CCC(O)CC4)n3)sc2c1` (configuration not stated), the outcome was inactive.

Broadly, the IC50 is the concentration needed to halve the response being measured.

The values above are taken from PubChem BioAssay.
